Bioassay records from PubChem.
Only some compounds are listed: those with a hit (about 10% of all), similar ones and a draw of the others.
GLS inhibitor – glutaminase GLS (human) inhibition. Potency, µM (highest dose often 45.5 µM), without a hit: at the top dose activity change, negative = inhibition, hits mostly inhibitors. O94925. GLS enzymatic activity, qHTS titration. 410,000 compounds, 0.21% hits; also: % is scaled to controls: 0 for no effect and ±100 for the full control effect
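Two-point fluorescence kinetic (t0, 30 min RT) for hKGA; glutamate detected via glutamate oxidase–HRP–Amplex Red. Substrate: 1 mM L-glutamine solution; buffer 45 mM KH2PO4, pH 8.2.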
HP1b chromo inh – HP1-beta chromodomain-methylated histone interaction inhibition | AID 540317 | Potency, µM (highest dose often 114 µM), for inactives: top-dose activity change, negative = inhibition, most hits filed as inhibitors | AlphaScreen HP1-beta / biotin-H3K9me3 peptide binding | P83916 | 390,000 compounds, 0.56% hits; also: nearly all actives have a fitted effect of over 70% in size
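HP1-beta protein (50 nM final) preincubated 30 min at room temperature with biotinylated H3(1-18)K9me3 peptide (50 nM) in PBS pH 7.4, 0.01% Tween-20, then compound added for 30 min. AlphaScreen streptavidin donor/nickel chelate acceptor beads (10 ug/mL final), 30 min dark, luminescence read.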
JMJD2A Tudor – JMJD2A Tudor domain (human) inhibition; O75164; AlphaScreen JMJD2A-Tudor / H3K4me3 peptide binding; Potency, µM (doses to about 114 µM), inactives show top-dose activity change, negative = inhibition, actives largely listed as inhibitors; 390,000 compounds, 4.4% hits; AID 504339; also: % is scaled to controls: 0 for no effect and ±100 for the full control effect; nearly all actives have a fitted effect of over 50% in size
BAZ2B block – blocks human BAZ2B | Q9UIF8 | AlphaScreen BAZ2B-H3K14Ac peptide displacement | Potency, µM (top dose mostly 114 µM), inactives show at the top dose activity change, negative = inhibition, actives largely listed as inhibitors | 360,000 compounds, 4.4% hits; also: % is scaled to controls: 0 for no effect and ±100 for the full control effect; nearly all actives have a fitted effect of over 60% in size
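Complex of BAZ2B and biotin-H3K14Ac (50 nM apiece) forms over 30 min at RT, then faces library compounds up to 110 uM for another 30 min; AlphaScreen beads added, 20 min dark incubation, luminescence read.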
G9a block – inhibitors of human histone lysine methyltransferase G9a; Q96KQ7; G9a H3K9 monomethylation, AlphaScreen, 2 h; Potency, µM (highest dose often 102 µM), without a hit: top-dose activity, negative = inhibition, most hits filed as inhibitors; 350,000 compounds, 8.8% hits; AID 504332; also: % is scaled to controls: 0 for no effect and ±100 for the full control effect; nearly all actives have a fitted effect of over 75% in size
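Chemiluminescent proximity detection of H3K9 monomethylation, read after 10 min bead incubation in the dark. Reaction: 20 nM G9a, 500 nM biotin-H3K9 peptide, 20 uM SAM cofactor, 2 h, room temperature, following 15 min enzyme-compound preincubation.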
Starred values were filed as active, the others as inactive; [ ] = another dose, or the depositor's remark. Calls follow the shape of the dose curve; as a rule, active = well fitted curve in the direction sought with a large enough effect; inconclusive = small, poorly fitted or top-dose-only effect, or another doubt; inactive = no such curve, though single readings can be large; an effect the other way counts as inactive or inconclusive. Potency is read from the fitted curve at half-maximal effect.

`COc1ccc(C)cc1-n1c(-c2ccc(Cl)cc2)cc2c1CC(C)(C)CC2=O` gave GLS inhibitor -2.4%, HP1b chromo inh -13.1%, JMJD2A Tudor inconclusive, BAZ2B block inconclusive and G9a block inconclusive.
For CC(=O)Nc1c(C)ccc(CNC(=O)COc2cc(C)ccc2C)c1C the results were GLS inhibitor -0.9%, HP1b chromo inh 16.1%, JMJD2A Tudor -12.9%, BAZ2B block -1.2% and G9a block -20.4%[59 µM].
Screening Brc1ccccc1OCCCCCN1CCCC1 returned BAZ2B block -4.4% and G9a block 3.8%[0.0925 µM].
`Cc1ccc(S(=O)(=O)N(C)c2ccc(C(=O)N3CCOCC3)cc2)cc1` gave GLS inhibitor -8.0%, HP1b chromo inh 41.7%, JMJD2A Tudor 2.7%, BAZ2B block 7.0% and G9a block -6.8%.
Screening O=C(CSc1nnc(Cc2cccs2)n1-c1ccc(Cl)cc1)NCc1ccc2c(c1)OCO2 returned GLS inhibitor -7.5%, HP1b chromo inh 41.1%, JMJD2A Tudor -18.3%, BAZ2B block -36.5% and G9a block 50.1µM*.
CC(=O)N1CCc2cc(S(=O)(=O)NCCC(=O)NCCc3ccccc3)ccc21 was read as GLS inhibitor -2.9%, HP1b chromo inh 28.4%, JMJD2A Tudor 13.3%, BAZ2B block -3.6% and G9a block -5.2%[59 µM].
`CCOC(=O)CNC(=O)CSc1nc2sc(C)c(C)c2c(=O)n1C` gave GLS inhibitor -12.8%, HP1b chromo inh 6.1%, JMJD2A Tudor -25.2%, BAZ2B block -26.5% and G9a block 44.7µM*.
Screening COc1ccccc1OCCCOc1cccc(/C=C2\SC(=O)NC2=O)c1 returned GLS inhibitor inconclusive, HP1b chromo inh -2.4%, JMJD2A Tudor 22.4µM*, BAZ2B block 79.4µM* and G9a block -0.9%[0.501 µM].
For O=C(COc1ccc(F)cc1)NNC(=O)c1cc2ccccc2oc1=O the results were GLS inhibitor -21.2%, HP1b chromo inh 25.9%, JMJD2A Tudor -23.0%, BAZ2B block -3.3% and G9a block -1.4%[59 µM].
C=CCn1c(=O)c2c(nc(Br)n2Cc2ccccc2Cl)n(C)c1=O was read as GLS inhibitor -20.8%, HP1b chromo inh -10.8%, JMJD2A Tudor -6.9%[11.4 µM], BAZ2B block -2.9%[57.1 µM] and G9a block -3.3%[59 µM].
`CCC(=O)N(CC)C1=C(O)c2ccccc2C(=O)C1=O` gave GLS inhibitor 8.4%, HP1b chromo inh inconclusive, JMJD2A Tudor 5.62µM*, BAZ2B block 44.7µM* and G9a block 1µM*.
Screening Cc1ccc(C(=O)c2coc3c2C(=O)C(=O)c2ccccc2-3)cc1 returned GLS inhibitor -1.7%, HP1b chromo inh -25.2%, JMJD2A Tudor inconclusive, BAZ2B block inconclusive and G9a block 39.8µM*.
Cc1ccc(S(=O)(=O)NC(C)CCc2ccccc2)cc1C(N)=O (stereo not given) was read as GLS inhibitor -0.8%, HP1b chromo inh 8.9%, JMJD2A Tudor -19.9%, BAZ2B block -8.7% and G9a block 0.8%.
For CCC(=O)NC(c1ccco1)c1cc(Cl)c2ccccc2c1O (stereo not given) the results were GLS inhibitor 23.6%, HP1b chromo inh 14.6%, JMJD2A Tudor -25.2%, BAZ2B block -33.0% and G9a block -0.6%[0.501 µM].
CCOc1ccc(/C=N/n2c(COc3ccccc3)n[nH]c2=S)cc1OC was read as GLS inhibitor -2.7%, HP1b chromo inh -10.2%, JMJD2A Tudor 20µM*, BAZ2B block 23.4% and G9a block 8.91µM*.
For Cc1ccc2nc(NS(=O)(=O)c3ccc(Cl)cc3)c(Nc3ccc(C(=O)O)cc3)nc2c1 the results were GLS inhibitor -20.5%, HP1b chromo inh 79.2%, JMJD2A Tudor -3.6%, BAZ2B block 41.3% and G9a block -12.2%[59 µM].
CCC1(C)NC(=O)N(CC(=O)Nc2sc3c(c2C(=O)OC)CCCCC3)C1=O (stereo not given) was read as GLS inhibitor 0.0%, HP1b chromo inh -23.7%, JMJD2A Tudor inconclusive, BAZ2B block -26.4% and G9a block 50.1µM*.
Screening Cc1ccccc1/C=N\NC(=O)c1csnn1 returned GLS inhibitor -0.4%, HP1b chromo inh 31.0%, JMJD2A Tudor -32.3%, BAZ2B block -3.7% and G9a block inconclusive.
